Bioassay records from PubChem.
Only some compounds are listed: those with a hit (about 3% of all), similar ones and a draw of the others.
EWS-Fli inh – EWS/Fli-driven NR0B1 reporter inhibitors, primary screen, A673 cells, NR0B1 luciferase, luminescence, MLPCN library. viability-normalised. inhibition, % at 12.6 µM. 350,000 compounds, 0.67% hits. AID 651661, 2012;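 active means mean inhibition of at least 50% after viability correction, with every replicate also passing that limit; inconclusive means mean reaches 50% but only one of two replicates passes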;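 further: firefly luciferase signal divided by Alamar Blue viability fluorescence both relative to DMSO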
Shn3 inh set2 – reduction of Shn3 3'UTR firefly luciferase signal, primary screen, Schnurri-3 inhibitor project, cell-based, Clone20 osteoblasts, set 2; Clone20 osteoblast Shn3 3'UTR firefly luciferase, 24 h; inhibition, % at 12.5 µM; 360,000 compounds, 0.52% hits; AID 588674, 2011;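 active means mean inhibition of at least 75% with every replicate also reaching 75%; inconclusive means mean inhibition at least 75% but some replicate below; inactive means mean inhibition below 75%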
Peg3 promoter – Peg3 promoter-driven luciferase inhibitors, primary screen, cell-based, HeLa, luciferase luminescence; HeLa PEG-Prom luciferase reporter, overnight; inhibition, % at 20 µM; 360,000 compounds, 1.7% hits;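 active means inhibition of at least 50% at 20 µM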
PAX8 inh HTS – inhibitors of PAX8-driven TPO luciferase reporter, primary screen, RMG-I cells, single concentration. SteadyGlo, 24 h. inhibition, % at 12.6 µM. 360,000 compounds, 1.2% hits;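 active means mean replicate inhibition at least 60% with every replicate also reaching 60%; inconclusive means only one of the two criteria is met; inactive means mean below 60% and not all replicates reaching 60%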;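 further: luciferase light reporting Pax8 driven TPO promoter activity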
ABHD5-PLIN5 inh – ABHD5-PLIN5 interaction inhibitors, primary screen, cell lysate, split luciferase complementation, luminescence; Perilipin-5 (Homo sapiens) + 1-acylglycerol-3-phosphate O-acyltransferase ABHD5 (Homo …; Split G. princeps luciferase complementation, 4 h; inhibition, % at 4 µM; 360,000 compounds, 0.78% hits; AID 602281, 2012;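 active means inhibition above the mean inhibition across every tested compound plus 3 SD, cut at about 22% in these data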
Target sequence (Q00G26 whole entry, looked up): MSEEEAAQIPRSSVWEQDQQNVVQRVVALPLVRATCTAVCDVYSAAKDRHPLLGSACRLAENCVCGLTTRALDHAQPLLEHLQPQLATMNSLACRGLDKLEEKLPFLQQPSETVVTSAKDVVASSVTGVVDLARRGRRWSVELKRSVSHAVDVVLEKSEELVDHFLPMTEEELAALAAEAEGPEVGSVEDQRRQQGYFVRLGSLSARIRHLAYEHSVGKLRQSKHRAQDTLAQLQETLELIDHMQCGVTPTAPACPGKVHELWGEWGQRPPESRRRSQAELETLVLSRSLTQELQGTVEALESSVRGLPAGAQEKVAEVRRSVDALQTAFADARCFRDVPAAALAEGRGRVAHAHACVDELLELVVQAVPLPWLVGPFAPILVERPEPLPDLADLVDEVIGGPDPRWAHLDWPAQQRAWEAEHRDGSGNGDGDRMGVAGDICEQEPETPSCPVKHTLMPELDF
Target sequence (Q8WTS1 whole entry, looked up): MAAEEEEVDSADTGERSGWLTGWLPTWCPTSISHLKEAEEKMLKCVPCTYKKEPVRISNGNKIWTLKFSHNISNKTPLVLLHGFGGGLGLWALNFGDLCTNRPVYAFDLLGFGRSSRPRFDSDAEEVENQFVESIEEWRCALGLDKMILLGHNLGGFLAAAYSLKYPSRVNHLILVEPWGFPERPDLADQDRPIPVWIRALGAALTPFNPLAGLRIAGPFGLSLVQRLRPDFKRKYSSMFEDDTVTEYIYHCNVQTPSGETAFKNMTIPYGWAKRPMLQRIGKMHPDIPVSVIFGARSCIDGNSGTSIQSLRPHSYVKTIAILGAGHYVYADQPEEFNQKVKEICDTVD
MITF TRPM1 inh – inhibitors of MITF-dependent TRPM1 promoter reporter, primary screen, cell-based, SK-MEL-5, single point, luciferase; SK-MEL-5 TRPM1 promoter luciferase, 24 h; 330,000 compounds, 0.83% hits; inhibition, % at 12.5 µM; AID 488899, 2010;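 active means mean inhibition across replicates of 60% or more, whatever share of single replicates reaches that level; inconclusive means some that reach 60%, reason not given; inactive means mean inhibition across replicates below 60%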
Large screens that a line does not name were inactive.

CC(C)NC(=O)N[C@@H]1CC[C@@H](CCNC(=O)C2CC2)O[C@@H]1CO	none (no result: Shn3 inh set2, Peg3 promoter, ABHD5-PLIN5 inh, MITF TRPM1 inh)
COCC(=O)N[C@H]1CC[C@@H](CC(=O)N2CCCCC2)O[C@@H]1CO	none (no result: Shn3 inh set2, Peg3 promoter, ABHD5-PLIN5 inh, MITF TRPM1 inh)
CN1CCN(C(=S)Nc2ccc(Cl)c(Cl)c2)CC1	PAX8 inh HTS 126.2
C[C@@H]1CCCCO[C@@H](CN(C)S(=O)(=O)c2cccs2)[C@@H](C)CN([C@@H](C)CO)C(=O)c2cc(NC(=O)C3CCCCC3)ccc2O1	none (no result: Shn3 inh set2, Peg3 promoter, PAX8 inh HTS, ABHD5-PLIN5 inh, MITF TRPM1 inh)
Cc1ccc(S(=O)(=O)N2CCOCC2)cc1NC(=O)COC(=O)CNC(=O)c1ccccc1	none (no result: EWS-Fli inh, PAX8 inh HTS)
CN1c2ccc(-c3cccc(F)c3)cc2[C@@H]2[C@@H](CCN2C(=O)Cc2ccccc2)[C@@H]1CO	PAX8 inh HTS 75 (no result: Shn3 inh set2, Peg3 promoter, ABHD5-PLIN5 inh, MITF TRPM1 inh)
CO[C@H]1CN(C)C(=O)c2ccc(NC(=O)Nc3ccccc3)cc2OC[C@H](C)N(CC2CC2)C[C@H]1C	none (no result: Shn3 inh set2, Peg3 promoter, PAX8 inh HTS, ABHD5-PLIN5 inh, MITF TRPM1 inh)
C[C@H]1CN([C@@H](C)CO)S(=O)(=O)c2ccc(C3=CCCCC3)cc2O[C@@H]1CN(C)C(=O)C1CCCCC1	none (no result: Shn3 inh set2, Peg3 promoter, PAX8 inh HTS, ABHD5-PLIN5 inh, MITF TRPM1 inh)
CC(C)NC(=O)Nc1ccc2c(c1)CC(=O)N([C@@H](C)CO)C[C@@H](C)[C@H](CN(C)Cc1ccncc1)O2	none (no result: Shn3 inh set2, Peg3 promoter, ABHD5-PLIN5 inh, MITF TRPM1 inh)
Cc1cnc(NC(=O)c2nn(C)cc2[N+](=O)[O-])s1	Peg3 promoter 94, MITF TRPM1 inh inconclusive
COC(=O)c1cc(=O)n(Cc2ccc3c(c2)OCO3)c(=Nc2ccc(F)c(Cl)c2)s1	Peg3 promoter 57 (no result: PAX8 inh HTS)
O=C(CC1CC1)N1CC2(C1)[C@H](c1ccccc1)[C@H](CO)N2Cc1ccccn1	none (no result: Shn3 inh set2, Peg3 promoter, ABHD5-PLIN5 inh, MITF TRPM1 inh)
N#Cc1ccc(-c2ccc3c(c2)[C@H]2[C@H](CCN2C(=O)C2CCCC2)[C@H](CO)N3)cc1	none (no result: Shn3 inh set2, Peg3 promoter, PAX8 inh HTS, ABHD5-PLIN5 inh, MITF TRPM1 inh)
C[C@@H]1CN([C@@H](C)CO)C(=O)c2ccccc2-c2ccccc2CO[C@H]1CN(C)Cc1ccccc1C(F)(F)F	PAX8 inh HTS 79 (no result: Shn3 inh set2, Peg3 promoter, ABHD5-PLIN5 inh, MITF TRPM1 inh)
Cc1nc2sc(C(c3ccco3)N3CCN(c4ccccc4)CC3)c(O)n2n1 (stereo not drawn)	none (no result: MITF TRPM1 inh)
CCCCc1c(-c2ccccc2OC)ncn1Cc1ccc(-c2ccccc2)cc1	none (no result: Shn3 inh set2, Peg3 promoter, MITF TRPM1 inh)
COc1ccc(C(=O)N/N=C(\C)c2ccccn2)cc1OC	Shn3 inh set2 91, PAX8 inh HTS 70, MITF TRPM1 inh 73 (no result: EWS-Fli inh)
Cc1ccc(NC(=S)NC(NC(=O)c2ccccc2)C(Cl)(Cl)Cl)c(C)c1 (stereo not drawn)	none (no result: EWS-Fli inh, PAX8 inh HTS)
CN(C)CCNc1ccc(-c2nn(C)c(=O)c3ccccc23)cc1[N+](=O)[O-]	none
Clc1ccc(Cn2ncc3c(N4CCN(c5ccccc5)CC4)ncnc32)cc1	Peg3 promoter 92, PAX8 inh HTS 102 (no result: MITF TRPM1 inh)
CC(=O)Nc1nc(-c2ccc([N+](=O)[O-])cc2)cs1	none
COc1ccc(CNS(=O)(=O)c2cc(Cl)ccc2N2CC[C@@H](O)C2)cc1	EWS-Fli inh 55 (no result: Shn3 inh set2, Peg3 promoter, ABHD5-PLIN5 inh, MITF TRPM1 inh)
Cc1ccc(NC(=O)c2cnn(-c3ccccc3)c2C)cc1C	EWS-Fli inh 55.8
Oc1cc(O)cc(-c2cc3ccc(O)cc3o2)c1	none (no result: PAX8 inh HTS)
O=C(Oc1c(Cl)cc(Cl)c2cccnc12)c1ccco1	Peg3 promoter 56 (no result: EWS-Fli inh, PAX8 inh HTS)
Cc1ccc(-c2nc(NC(=O)c3nn(C)cc3[N+](=O)[O-])sc2C)cc1	EWS-Fli inh 58, Shn3 inh set2 93, Peg3 promoter 109, MITF TRPM1 inh 85 (no result: PAX8 inh HTS)
COc1ccc(NC(=O)Nc2ccc3c(c2)C(=O)N([C@H](C)CO)C[C@@H](C)[C@H](CN(C)Cc2ccc(C(F)(F)F)cc2)O3)cc1	none (no result: Shn3 inh set2, Peg3 promoter, ABHD5-PLIN5 inh, MITF TRPM1 inh)
COCC(C)n1c(C)cc(C(=O)COC(=O)c2n[nH]c3ccccc23)c1C (stereo not drawn)	none (no result: EWS-Fli inh, PAX8 inh HTS)
COc1cccc(S(=O)(=O)N(C)C[C@@H]2OCc3ccccc3-c3ccccc3C(=O)N([C@@H](C)CO)C[C@@H]2C)c1	PAX8 inh HTS 91 (no result: Shn3 inh set2, Peg3 promoter, ABHD5-PLIN5 inh, MITF TRPM1 inh)
O=C(CCc1ccccc1)Nc1cccnc1Cl	none (no result: Shn3 inh set2)
CO[C@@H]1CN(C)C(=O)c2cc(NS(C)(=O)=O)ccc2OC[C@H](C)N(CC2CCCCC2)C[C@H]1C	none (no result: Shn3 inh set2, Peg3 promoter, PAX8 inh HTS, ABHD5-PLIN5 inh, MITF TRPM1 inh)
CCOC1=C2[C@H](c3ccc(CC)cc3)N(S(=O)(=O)c3ccc(C)cc3)C[C@H]2C(C#N)(C#N)C(C#N)(C#N)C1	Shn3 inh set2 95, Peg3 promoter 89 (no result: MITF TRPM1 inh)
C[C@H]1CN([C@@H](C)CO)C(=O)Cc2cc(NC(=O)Nc3ccc(F)cc3)ccc2O[C@@H]1CN(C)Cc1ccc(-c2ccccc2)cc1	none (no result: Shn3 inh set2, Peg3 promoter, PAX8 inh HTS, ABHD5-PLIN5 inh, MITF TRPM1 inh)
COCCN(C(=O)COC(=O)/C=C/c1ccccc1Cl)c1c(N)n(Cc2ccccc2)c(=O)[nH]c1=O	none
COc1ccccc1C1C2=C(N=C3SCC(=O)N31)c1ccccc1CC2 (stereo not drawn)	none (no result: EWS-Fli inh, PAX8 inh HTS)
COc1ccc(NC(=O)N2CC[C@@H]3[C@H]2c2cc(-c4ccc(F)cc4)ccc2N(C)[C@H]3CO)cc1	PAX8 inh HTS 71.0 (no result: Shn3 inh set2, Peg3 promoter, ABHD5-PLIN5 inh, MITF TRPM1 inh)
CC(C)(C)C(=O)N1CCN(c2ccc(NC(=O)c3ccco3)cc2)CC1	none
CN1c2ccc(-c3ccccc3)cc2[C@@H]2[C@@H](CCN2C(=O)NC2CCCCC2)[C@@H]1CO	PAX8 inh HTS 81.3 (no result: Shn3 inh set2, Peg3 promoter, ABHD5-PLIN5 inh, MITF TRPM1 inh)
CC(C)(C)C(=O)N1CCN(c2ccc(NC(=O)c3ccc([N+](=O)[O-])o3)cc2)CC1	EWS-Fli inh 54, Shn3 inh set2 93, Peg3 promoter 97, PAX8 inh HTS 101, MITF TRPM1 inh 81
NC(Cc1ccc(C(F)(F)F)cc1)c1csc(Nc2ccc(C(=O)NCCCO)cn2)n1 (stereo not drawn)	none (no result: MITF TRPM1 inh)
N#Cc1cccc(-c2ccc3c(c2)[C@@H]2[C@@H](CCN2S(=O)(=O)c2ccc(F)cc2)[C@@H](CO)N3)c1	PAX8 inh HTS 76 (no result: Shn3 inh set2, Peg3 promoter, ABHD5-PLIN5 inh, MITF TRPM1 inh)
COc1ccc(S(=O)(=O)N(C)C[C@H]2OCc3ccccc3-c3c(n(C)c4ccccc34)C(=O)N([C@H](C)CO)C[C@H]2C)cc1	none (no result: Shn3 inh set2, Peg3 promoter, PAX8 inh HTS, ABHD5-PLIN5 inh, MITF TRPM1 inh)
C[C@H](CO)N1C[C@H](C)[C@@H](CN(C)S(=O)(=O)c2ccc(F)cc2)Oc2ccc(NC(=O)Nc3ccccc3)cc2CC1=O	none (no result: Shn3 inh set2, Peg3 promoter, ABHD5-PLIN5 inh, MITF TRPM1 inh)
C[C@@H]1CCCCO[C@H](CN(C)Cc2ccncc2)[C@H](C)CN([C@H](C)CO)C(=O)c2cc(NC(=O)Nc3ccc(C(F)(F)F)cc3)ccc2O1	PAX8 inh HTS 95.4 (no result: Shn3 inh set2, Peg3 promoter, ABHD5-PLIN5 inh, MITF TRPM1 inh)
